# Assay results published in doi:10.1101/2024.03.05.583629.
# Key:
# pT7_6His-AlfaTag-HOXD13 = pT7_6His-AlfaTag-HOXD13 (human, UniProt P35453 263-343); test: PADIT-seq; details: dsDNA, one strand shown
# pT7_6His-AlfaTag-ZIF268 = pT7_6His-AlfaTag-ZIF268 (human, UniProt P18146 335-423); test: PADIT-seq; details: dsDNA, one strand shown
# Chain of pT7_6His-AlfaTag-HOXD13 (P35453 263-343): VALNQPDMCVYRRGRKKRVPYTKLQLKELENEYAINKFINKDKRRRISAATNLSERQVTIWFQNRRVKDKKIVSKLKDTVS
sequence,measurement,setting,value
CTCGAGGATATCAAGATCTGGCCTCGGCCGCCCAGGAGGAACCTCTAGCTAGCCGACTCACTATAGGGATAATCGCCCTGAGCAAAGACC,binding signal,pT7_6His-AlfaTag-HOXD13,-1.1 ± 0.149 log2FC
same,binding signal,pT7_6His-AlfaTag-ZIF268,0.0116 ± 0.118 log2FC
CTCGAGGATATCAAGATCTGGCCTCGGCATTTTAATAGGAACCTCTAGCTAGCCGACTCACTATAGGGATAATCGCCCTGAGCAAAGACC,binding signal,pT7_6His-AlfaTag-HOXD13,2.83 ± 0.073 log2FC
same,binding signal,pT7_6His-AlfaTag-ZIF268,0.0148 ± 0.0814 log2FC
CTCGAGGATATCAAGATCTGGCCTCGGCATTTTACCAGGAACCTCTAGCTAGCCGACTCACTATAGGGATAATCGCCCTGAGCAAAGACC,binding signal,pT7_6His-AlfaTag-HOXD13,0.505 ± 0.0919 log2FC
CTCGAGGATATCAAGATCTGGCCTCGGCGCGCAGGCGGGAACCTCTAGCTAGCCGACTCACTATAGGGATAATCGCCCTGAGCAAAGACC,binding signal,pT7_6His-AlfaTag-HOXD13,-1.07 ± 0.126 log2FC
same,binding signal,pT7_6His-AlfaTag-ZIF268,0.339 ± 0.0965 log2FC
CTCGAGGATATCAAGATCTGGCCTCGGCGCGTGGAATGGAACCTCTAGCTAGCCGACTCACTATAGGGATAATCGCCCTGAGCAAAGACC,binding signal,pT7_6His-AlfaTag-HOXD13,-0.959 ± 0.133 log2FC
same,binding signal,pT7_6His-AlfaTag-ZIF268,0.0778 ± 0.106 log2FC
CTCGAGGATATCAAGATCTGGCCTCGGCGCCCCACGCGGAACCTCTAGCTAGCCGACTCACTATAGGGATAATCGCCCTGAGCAAAGACC,binding signal,pT7_6His-AlfaTag-HOXD13,-0.996 ± 0.127 log2FC
same,binding signal,pT7_6His-AlfaTag-ZIF268,0.0171 ± 0.103 log2FC
CTCGAGGATATCAAGATCTGGCCTCGGCATCCCACGCGGAACCTCTAGCTAGCCGACTCACTATAGGGATAATCGCCCTGAGCAAAGACC,binding signal,pT7_6His-AlfaTag-HOXD13,-0.991 ± 0.113 log2FC
same,binding signal,pT7_6His-AlfaTag-ZIF268,0.41 ± 0.087 log2FC
CTCGAGGATATCAAGATCTGGCCTCGGCGCGATTGCGGGAACCTCTAGCTAGCCGACTCACTATAGGGATAATCGCCCTGAGCAAAGACC,binding signal,pT7_6His-AlfaTag-HOXD13,-0.695 ± 0.114 log2FC
same,binding signal,pT7_6His-AlfaTag-ZIF268,0.187 ± 0.0941 log2FC
CTCGAGGATATCAAGATCTGGCCTCGGCGATCCACGCGGAACCTCTAGCTAGCCGACTCACTATAGGGATAATCGCCCTGAGCAAAGACC,binding signal,pT7_6His-AlfaTag-HOXD13,-1.01 ± 0.105 log2FC
CTCGAGGATATCAAGATCTGGCCTCGGCATTTTATCTGGAACCTCTAGCTAGCCGACTCACTATAGGGATAATCGCCCTGAGCAAAGACC,binding signal,pT7_6His-AlfaTag-HOXD13,0.909 ± 0.103 log2FC
same,binding signal,pT7_6His-AlfaTag-ZIF268,0.0226 ± 0.102 log2FC
CTCGAGGATATCAAGATCTGGCCTCGGCTCTATAAAAGGAACCTCTAGCTAGCCGACTCACTATAGGGATAATCGCCCTGAGCAAAGACC,binding signal,pT7_6His-AlfaTag-HOXD13,2.9 ± 0.0831 log2FC
same,binding signal,pT7_6His-AlfaTag-ZIF268,0.0429 ± 0.0922 log2FC
CTCGAGGATATCAAGATCTGGCCTCGGCGCGTGGAGTGGAACCTCTAGCTAGCCGACTCACTATAGGGATAATCGCCCTGAGCAAAGACC,binding signal,pT7_6His-AlfaTag-HOXD13,-0.822 ± 0.144 log2FC
same,binding signal,pT7_6His-AlfaTag-ZIF268,0.252 ± 0.117 log2FC
CTCGAGGATATCAAGATCTGGCCTCGGCGTTTTAGCAGGAACCTCTAGCTAGCCGACTCACTATAGGGATAATCGCCCTGAGCAAAGACC,binding signal,pT7_6His-AlfaTag-HOXD13,0.799 ± 0.115 log2FC
same,binding signal,pT7_6His-AlfaTag-ZIF268,0.0694 ± 0.112 log2FC
CTCGAGGATATCAAGATCTGGCCTCGGCCTTTTAATCGGAACCTCTAGCTAGCCGACTCACTATAGGGATAATCGCCCTGAGCAAAGACC,binding signal,pT7_6His-AlfaTag-HOXD13,1.35 ± 0.0812 log2FC
CTCGAGGATATCAAGATCTGGCCTCGGCTACATAAAAGGAACCTCTAGCTAGCCGACTCACTATAGGGATAATCGCCCTGAGCAAAGACC,binding signal,pT7_6His-AlfaTag-HOXD13,2.05 ± 0.0966 log2FC
same,binding signal,pT7_6His-AlfaTag-ZIF268,0.0761 ± 0.103 log2FC
CTCGAGGATATCAAGATCTGGCCTCGGCCGCCCACTGGGAACCTCTAGCTAGCCGACTCACTATAGGGATAATCGCCCTGAGCAAAGACC,binding signal,pT7_6His-AlfaTag-HOXD13,-0.571 ± 0.123 log2FC
same,binding signal,pT7_6His-AlfaTag-ZIF268,0.278 ± 0.104 log2FC
CTCGAGGATATCAAGATCTGGCCTCGGCTTAGTAAAAGGAACCTCTAGCTAGCCGACTCACTATAGGGATAATCGCCCTGAGCAAAGACC,binding signal,pT7_6His-AlfaTag-HOXD13,1.23 ± 0.0947 log2FC
CTCGAGGATATCAAGATCTGGCCTCGGCTTATTAAAAGGAACCTCTAGCTAGCCGACTCACTATAGGGATAATCGCCCTGAGCAAAGACC,binding signal,pT7_6His-AlfaTag-HOXD13,3.06 ± 0.0807 log2FC
same,binding signal,pT7_6His-AlfaTag-ZIF268,0.0487 ± 0.0902 log2FC
CTCGAGGATATCAAGATCTGGCCTCGGCCTTTTAGGAGGAACCTCTAGCTAGCCGACTCACTATAGGGATAATCGCCCTGAGCAAAGACC,binding signal,pT7_6His-AlfaTag-HOXD13,1.3 ± 0.0799 log2FC
same,binding signal,pT7_6His-AlfaTag-ZIF268,0.0187 ± 0.0815 log2FC
CTCGAGGATATCAAGATCTGGCCTCGGCACGTGGGCGGGAACCTCTAGCTAGCCGACTCACTATAGGGATAATCGCCCTGAGCAAAGACC,binding signal,pT7_6His-AlfaTag-HOXD13,-0.888 ± 0.116 log2FC
same,binding signal,pT7_6His-AlfaTag-ZIF268,3.56 ± 0.0868 log2FC
CTCGAGGATATCAAGATCTGGCCTCGGCGGGATAAAAGGAACCTCTAGCTAGCCGACTCACTATAGGGATAATCGCCCTGAGCAAAGACC,binding signal,pT7_6His-AlfaTag-HOXD13,0.241 ± 0.0798 log2FC
same,binding signal,pT7_6His-AlfaTag-ZIF268,0.0461 ± 0.0742 log2FC
CTCGAGGATATCAAGATCTGGCCTCGGCAGCGTAAAAGGAACCTCTAGCTAGCCGACTCACTATAGGGATAATCGCCCTGAGCAAAGACC,binding signal,pT7_6His-AlfaTag-HOXD13,0.403 ± 0.0993 log2FC
same,binding signal,pT7_6His-AlfaTag-ZIF268,0.0644 ± 0.094 log2FC
CTCGAGGATATCAAGATCTGGCCTCGGCAGTTTAAAAGGAACCTCTAGCTAGCCGACTCACTATAGGGATAATCGCCCTGAGCAAAGACC,binding signal,pT7_6His-AlfaTag-HOXD13,2.23 ± 0.0764 log2FC
same,binding signal,pT7_6His-AlfaTag-ZIF268,0.0518 ± 0.0805 log2FC
CTCGAGGATATCAAGATCTGGCCTCGGCTTTTTACATGGAACCTCTAGCTAGCCGACTCACTATAGGGATAATCGCCCTGAGCAAAGACC,binding signal,pT7_6His-AlfaTag-HOXD13,2.12 ± 0.0858 log2FC
